The values below come from PubChem BioAssay AID602340 (Broad Institute, 2012).

Among all 330,000 compounds or so, about 2,600 (0.79%) were called active.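 Rule for the calls: active = mean ATP rescue above about 67%, or every replicate alone reaching that limit (limit read from the data, passing the limit was not always enough); inconclusive = no clear call, values can overlap the other calls; inactive = mean under the limit and some replicate under it.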 This excerpt belongs to a sample that is enriched for actives.

The nature of this assay: protection of differentiated C2C12 cells from simvastatin – single point, plate reader, primary screen (AID 602340).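 Note: myotubes were challenged with 10 µM simvastatin during compound exposure.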 The settings on record: C2C12 myotubes + simvastatin, ATP luminescence, 48 h; at 7.49 µM; hits give high values; scaled: DMSO 0, geranylgeraniol control 100.
On to `COc1ccc(S(=O)(=O)Nc2ccc3cn[nH]c3c2)cc1[N+](=O)[O-]`, for which the rescue of ATP level was 1.46% (inactive).

On to `COc1ccc(/C(O)=C2/C(=O)C(=O)N(CCCN(C)C)C2c2ccccc2)cc1OC` (stereo unspecified), for which the rescue of ATP level was 14.8% (inactive).

In the case of `Cc1ccc(S(=O)(=O)N/N=C\c2cc3c(cc2[N+](=O)[O-])OCO3)cc1`, the rescue of ATP level is 2.88% (inactive).

Regarding `O=C(CN1CCOCC1)N[C@@H]1CC[C@H](CCNS(=O)(=O)c2ccccc2F)O[C@H]1CO`, the rescue of ATP level was 14.2% (inactive).

With `COC(=O)C1=C(C)N(C)C(C)=C(C(=O)OC)C1c1cccc(Br)c1`, the rescue of ATP level was 89.2% (active).

Take `C[C@@H]1CN([C@@H](C)CO)C(=O)c2cc(C3=CCCCC3)cnc2O[C@H]1CN(C)CC1CCOCC1`: the rescue of ATP level was -11.9% (inactive).

`COCC(=O)N(C[C@H]1N[C@H](CO)[C@H]1c1ccc(C2=CCCCC2)cc1)C(C)C`: the rescue of ATP level was -22.7% (inactive).

Take `CO[C@@H]1CN(C)C(=O)c2ccc(NC(=O)c3ccc(F)cc3)cc2OC[C@H](C)NC[C@@H]1C`: the rescue of ATP level is -3.77% (inactive).

With `CCCNC(=O)N1C[C@H]2[C@@H](c3ccccc31)[C@H](CO)N2C(=O)NC(C)C`, the rescue of ATP level is -5.25% (inactive).

For `O=c1c2c(nc3n1CCCCC3)sc1c(O)cccc12`, the rescue of ATP level was 6.49% (inactive).

`CO[C@@H]1CN(C)C(=O)c2ccc(NS(=O)(=O)c3cccc(F)c3)cc2OC[C@H](C)N(C(=O)Cc2cccnc2)C[C@@H]1C`: the rescue of ATP level was 19.8% (inactive).

For the molecule `O=C(NCc1ccco1)C1CCCN(S(=O)(=O)c2ccccc2)C1` (stereo unspecified), the rescue of ATP level is 133% (active).

Turning to `C=CCN(C(=O)Nc1ccc2c(c1)nc(C)n2C)c1ccccc1`, the rescue of ATP level is -0.158% (inactive).

`O=C(C[C@@H]1C[C@@H]2c3cc(NC(=O)Nc4ccccc4F)ccc3O[C@@H]2[C@@H](CO)O1)NCCc1ccccc1`: the rescue of ATP level is -4.6% (inactive).

On to `Cc1noc(C)c1NC(=O)Nc1ccc2c(c1)CC(=O)N([C@@H](C)CO)C[C@H](C)[C@@H](CN(C)C(=O)Nc1ccc3c(c1)OCO3)O2`, for which the rescue of ATP level is -8.55% (inactive).

Turning to `CO[C@@H]1CN(C)C(=O)c2cc(NS(=O)(=O)CC(F)(F)F)ccc2OC[C@@H](C)N(Cc2ccccn2)C[C@H]1C`, the rescue of ATP level was -12.7% (inactive).

With `O=C(CSc1nnc(-c2ccccc2O)o1)NC1CCCCC1`, the rescue of ATP level was -6.5% (inactive).

Regarding `C[C@H](O)C#Cc1cnc2c(c1)C(=O)N([C@@H](C)CO)C[C@H](C)[C@@H](CN(C)C(=O)c1ccncc1)O2`, the rescue of ATP level was 8.21% (inactive).

In the case of `COc1ccc(NC(=O)N(C)C[C@H]2Oc3ccc(N(C)C)cc3C(=O)N([C@H](C)CO)C[C@H]2C)cc1`, the rescue of ATP level is 34.1% (inactive).

With `CN(C)c1ccc(/C=N/NC(=O)c2ccc(Cn3cc(Br)cn3)o2)cc1`, the rescue of ATP level is -6.78% (inactive).

For the molecule `C[C@@H]1CCCCO[C@@H](CN(C)C(=O)NC2CCCCC2)[C@H](C)CN([C@H](C)CO)C(=O)c2cc(NC(=O)Nc3cccc4ccccc34)ccc2O1`, the rescue of ATP level was -71% (inactive).

With `COc1ccc2cc(C(=O)O)n(CC(=O)c3ccccc3)c2c1`, the rescue of ATP level is 107% (active).

As for `O=C(CCC1CCCN(C(=O)c2ccc(F)c(F)c2)C1)N1CCN(c2ccccn2)CC1` (stereo unspecified), the rescue of ATP level is -0.349% (inactive).

Take `Nc1ccc(C(=O)OCC(=O)NC2CCS(=O)(=O)C2)cc1[N+](=O)[O-]` (stereo unspecified): the rescue of ATP level was -3.1% (inactive).

Take `CC(=O)Nc1ccc(C(=O)CSc2nc3ccc(C)cc3[nH]2)cc1`: the rescue of ATP level was 107% (active).

Consider `COCC(=O)Nc1ccc2c(c1)[C@H]1C[C@H](CC(=O)NCc3cccnc3)O[C@H](CO)[C@H]1O2`, for which the rescue of ATP level is -1.76% (inactive).

For `Cc1ccc(C(=O)N2CCCC2)c(F)c1F`, the rescue of ATP level was 16.3% (inactive).

As for `CO[C@H]1CN(C)C(=O)c2ccc(NS(C)(=O)=O)cc2OC[C@@H](C)N(Cc2ccccc2)C[C@@H]1C`, the rescue of ATP level was 7.75% (inactive).

Turning to `COc1ccc(C(=O)Nc2ccc3c(c2)OC[C@H](C)N(C(C)=O)C[C@@H](C)[C@@H](OC)CN(C)C3=O)cc1`, the rescue of ATP level was -4.78% (inactive).

In the case of `O=C(NCC[C@H]1CC[C@H](NS(=O)(=O)c2cccc(F)c2)[C@H](CO)O1)C1CCCCC1`, the rescue of ATP level is 0.841% (inactive).

With `Cc1noc(C)c1NC(=O)N(C)C[C@H]1Oc2c(NC(=O)c3nc4ccccc4s3)cccc2C(=O)N([C@@H](C)CO)C[C@@H]1C`, the rescue of ATP level was -9.27% (inactive).

For `Cc1nc(-c2ccc(F)cc2)c(CC(=O)N2CCN(S(=O)(=O)c3ccc(F)cc3)CC2)s1`, the rescue of ATP level is -5.66% (inactive).

For the molecule `COCC(=O)Nc1ccc2c(c1)OC[C@@H](C)N(C(=O)CC1CC1)C[C@@H](C)[C@@H](OC)CN(C)C2=O`, the rescue of ATP level was 15.1% (inactive).

For `COc1cccc(C(=O)Nc2ccc3c(c2)OC[C@H](C)N(C(C)=O)C[C@@H](C)[C@@H](OC)CN(C)C3=O)c1`, the rescue of ATP level was 5.61% (inactive).

In the case of `C[C@@H]1CN([C@H](C)CO)S(=O)(=O)c2ccc(C#C[C@@H](C)O)cc2O[C@H]1CN(C)CC1CC1`, the rescue of ATP level was -38.8% (inactive).

For the molecule `Cc1ccccc1-n1c(SCC(=O)Nc2cccc3ccccc23)nc(O)cc1=O`, the rescue of ATP level is 7.58% (inactive).

Consider `CN1[C@@H]2c3ccc(C4=CCCCC4)c(=O)n3C[C@H]1[C@H](CO)[C@H]2C(=O)NCc1ccc(F)cc1`, for which the rescue of ATP level is 12.7% (inactive).

For the molecule `CCCCCC(=O)Nc1ccc(S(=O)(=O)Nc2ccc(Cl)nn2)cc1`, the rescue of ATP level was -2.2% (inactive).

`COc1ccccc1-c1nnc(SCC(=O)N2CC(C)CC(C)C2)o1` (stereo unspecified): the rescue of ATP level was 120% (active).

As to `C=CCNC(=S)N/N=C/c1ccc(C)s1`, the rescue of ATP level was 5.1% (inactive).

As for `COCC(=O)Nc1ccc2c(c1)[C@@H]1C[C@H](CC(=O)NCc3ccc(-c4ccccc4)cc3)O[C@H](CO)[C@@H]1O2`, the rescue of ATP level was -0.998% (inactive).

On to `C=CCNC(=O)c1cc2nc(C3CC3)cc(C(F)F)n2n1`, for which the rescue of ATP level is -17.9% (inactive).

In the case of `COc1ccc(-c2cc(C(=O)n3cnc4ccccc43)c3ccccc3n2)cc1`, the rescue of ATP level was 87.1% (active).

Turning to `CC1(C)Cc2cccc(OCC(N)=O)c2O1`, the rescue of ATP level is 113% (active).

Turning to `O=C(C[C@@H]1C=C[C@H](NC(=O)Nc2ccc(C(F)(F)F)cc2)[C@H](CO)O1)NCc1cccc(F)c1`, the rescue of ATP level was 18.6% (inactive).

For `C[C@@H]1CCCCO[C@H](CN(C)C(=O)Nc2cccc3ccccc23)[C@H](C)CN([C@H](C)CO)C(=O)c2cc(NS(=O)(=O)c3cccs3)ccc2O1`, the rescue of ATP level was 28.4% (inactive).

Take `CO[C@@H]1CN(C)C(=O)c2cc(NC(C)=O)ccc2OC[C@H](C)N(Cc2ccccc2F)C[C@@H]1C`: the rescue of ATP level is -2.5% (inactive).

Consider `CO[C@H]1CN(C)C(=O)c2ccc(NC(=O)C3CCC3)cc2OC[C@@H](C)N(Cc2ccccn2)C[C@H]1C`, for which the rescue of ATP level is 9.17% (inactive).

With `CCCNC(=O)Nc1ccc2c(c1)OC[C@@H](C)N(C(=O)c1ccccc1F)C[C@H](C)[C@@H](OC)CN(C)C2=O`, the rescue of ATP level is -10.8% (inactive).

In the case of `COc1ccc(NC(=O)N(C)C[C@H]2Oc3c(NC(=O)Nc4cccc5ccccc45)cccc3C(=O)N([C@H](C)CO)C[C@@H]2C)cc1`, the rescue of ATP level was 75.6% (active).

For the molecule `CN(CCO)Cc1csc2ccc(Br)cc12`, the rescue of ATP level was 14.5% (inactive).

`C[C@@H]1CN([C@H](C)CO)C(=O)Cc2cc(NC(=O)Cn3cnnn3)ccc2O[C@H]1CN(C)Cc1ccc(Cl)c(Cl)c1`: the rescue of ATP level was 18.5% (inactive).

Regarding `CCOC(=O)Nc1ccc(NC(=O)OCC)cc1`, the rescue of ATP level was -0.0995% (inactive).

For the molecule `CC(=O)c1c(C)n(-c2ccc(N(C)C)cc2)c2ccc(OCC(N)=O)cc12`, the rescue of ATP level was 83.1% (active).

Turning to `CCOc1ccc(C(=O)Nc2ccc(S(=O)(=O)Nc3cc(C)on3)cc2)cc1`, the rescue of ATP level was 10.8% (inactive).

For `NC(N)=Nc1nc(-c2ccccc2)c2cc(Cl)ccc2n1`, the rescue of ATP level was -791% (inactive).

On to `COc1cccc(C(O)c2nc(-c3ccc(C)c(C)c3)cs2)c1` (stereo unspecified), for which the rescue of ATP level was 8.62% (inactive).

Consider `CCC(CC)c1nnc(NS(=O)(=O)Cc2ccccc2)s1`, for which the rescue of ATP level was 117% (active).

On to `CCOC(=O)c1ccn(-c2nc(-c3ccco3)cc(C(F)(F)F)n2)n1`, for which the rescue of ATP level is 122% (active).

On to `CC(=O)N1[C@@H]2c3ccc(-c4ccccc4)c(=O)n3C[C@@H]2[C@@H](CO)[C@@H]1C(=O)NCc1ccccc1F`, for which the rescue of ATP level was 5.23% (inactive).

Regarding `Cc1c(C(C)(C)O)[nH]c2ccc(C#N)cc12`, the rescue of ATP level was 81.3% (active).

With `C[C@H](CO)N1C[C@H](C)[C@H](CN(C)C(=O)C2CCOCC2)Oc2ncc(-c3ccccc3)cc2C1=O`, the rescue of ATP level was -10.6% (inactive).

Regarding `O=C(Nc1ccccc1-c1ccccc1)c1ccccc1[N+](=O)[O-]`, the rescue of ATP level was 9.09% (inactive).

In the case of `Cc1noc(C)c1NC(=O)N[C@@H]1CC[C@H](CCNC(=O)C2CCC2)O[C@@H]1CO`, the rescue of ATP level is 3.99% (inactive).

For `CCC(=O)N(C)C[C@@H]1Oc2cc(C#Cc3cccnc3)ccc2S(=O)(=O)N([C@H](C)CO)C[C@@H]1C`, the rescue of ATP level is 29.4% (inactive).

As for `O=C(C[C@@H]1C=C[C@H](NC(=O)Nc2ccc3c(c2)OCO3)[C@H](CO)O1)NCc1ccccc1`, the rescue of ATP level is 2.11% (inactive).

With `CCCC#Cc1cnc2c(c1)C(=O)N([C@H](C)CO)C[C@@H](C)[C@@H](CN(C)C(=O)Nc1ccccc1OC)O2`, the rescue of ATP level was 11.6% (inactive).

`CC(=O)NC[C@H]1[C@H](c2ccccc2)[C@@H](CO)N1C(=O)Cc1cccnc1`: the rescue of ATP level was 7.36% (inactive).

For `O=C(c1c(F)cccc1Cl)N1CCN(c2ccccn2)CC1`, the rescue of ATP level was -10.5% (inactive).

For `O=C(Nc1ccc(Cl)cc1)c1cc2nc(C3CC3)cc(C(F)(F)F)n2n1`, the rescue of ATP level was 98.2% (active).

For the molecule `Cc1ccc(C2(c3ccc(C)cc3)NC(=O)N(Cc3c(C)noc3C)C2=O)cc1`, the rescue of ATP level is 195% (active).

Take `O=C(NCC[C@@H]1CC[C@H](NC(=O)C2CCCCC2)[C@@H](CO)O1)Nc1ccc(Cl)cc1`: the rescue of ATP level is -9.47% (inactive).

With `CC1(C(=O)NCc2ccc3c(c2)OCO3)CCN1CCc1ccccc1` (stereo unspecified), the rescue of ATP level is 34.5% (inactive).

With `CO[C@@H]1CN(C)C(=O)c2ccc(NS(=O)(=O)c3cccc(Cl)c3)cc2OC[C@H](C)NC[C@H]1C`, the rescue of ATP level was 0.734% (inactive).

As for `Cc1cc(C)n2nc(SCC(=O)NC(=O)NCc3ccco3)nc2n1`, the rescue of ATP level was -3.52% (inactive).

On to `Cn1c(=O)n(C)c2cc(C(=O)Nc3ccc(Br)cc3)ccc21`, for which the rescue of ATP level was -4.21% (inactive).
